Measured values from the supplement of paper PMC8728848.
Many of the other results were omitted from the sample, so the strongest signals are more common in it than they were.

Columns and labels:
Assay in all cases: glycan array binding signal (z-score within array); higher = stronger binding
Conditions in all cases: glycan notation: IUPAC condensed, linker removed
GalNAc6S(b1-4)GlcNAc = target: GalNAc6S(b1-4)GlcNAc
In short: (§1)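 Glycan array binding is given as a within-array Z-score, which can be read as non-binding when negative. The arrays, 3228 of them, came from the Consortium for Functional Glycomics database and were retained only where the protein sequence was available. Z-scores were averaged across arrays of the same protein sequence at different concentrations or buffers and across linkers.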

Glc(b1-4)Glc = target: Glc(b1-4)Glc
In short: as §1

[1] = target: GlcNAc(b1-3)Gal(b1-3)GalNAc
In short: as §1

GlcNAc(b1-3)Gal(b1-4)Glc = target: GlcNAc(b1-3)Gal(b1-4)Glc
In short: as §1

[2] = target: GlcNAc(b1-3)Gal(b1-4)GlcNAc(b1-2)[GlcNAc(b1-3)Gal(b1-4)GlcNAc(b1-6)]Man(a1-6)[GlcNAc(b1-3)Gal(b1-4)GlcNAc(b1-2)Man(a1-3)]Man(b1-4)GlcNAc(b1-4)GlcNAc
In short: as §1

[3] = target: GlcNAc(b1-3)Gal(b1-4)GlcNAc(b1-3)Gal(b1-4)GlcNAc
In short: as §1

[4] = target: GlcNAc(b1-4)GlcNAc(b1-4)GlcNAc(b1-4)GlcNAc(b1-4)GlcNAc(b1-4)GlcNAc
In short: as §1

[5] = target: GlcNAc6S(b1-3)Gal(b1-4)GlcNAc
In short: as §1

[6] = target: Neu5Ac(a2-3)Gal(b1-3)GalNAc
In short: as §1

[7] = target: Neu5Ac(a2-3)Gal(b1-3)GlcNAc(b1-2)Man(a1-3)[GlcNAc(b1-4)][Neu5Ac(a2-3)Gal(b1-3)GlcNAc(b1-2)Man(a1-6)]Man(b1-4)GlcNAc(b1-4)GlcNAc
In short: as §1

[8] = target: Neu5Ac(a2-3)Gal(b1-4)GlcNAc(b1-2)[Neu5Ac(a2-3)Gal(b1-4)GlcNAc(b1-4)]Man(a1-3)[GlcNAc(b1-4)][Neu5Ac(a2-3)Gal(b1-4)GlcNAc(b1-2)[Neu5Ac(a2-3)Gal(b1-4)GlcNAc(b1-6)]Man(a1-6)]Man(b1-4)GlcNAc(b1-4)GlcNAc
In short: as §1

[9] = target: Neu5Ac(a2-3)Gal(b1-4)GlcNAc(b1-3)Gal(b1-4)GlcNAc(b1-2)Man(a1-3)[Neu5Ac(a2-3)Gal(b1-4)GlcNAc(b1-3)Gal(b1-4)GlcNAc(b1-2)Man(a1-6)]Man(b1-4)GlcNAc(b1-4)GlcNAc
In short: as §1

[10] = target: Neu5Ac(a2-3)Gal(b1-4)GlcNAc(b1-3)Gal(b1-4)[Fuc(a1-3)]GlcNAc
In short: as §1

[11] = target: Neu5Ac(a2-3)Gal(b1-4)[Fuc(a1-3)]GlcNAc(b1-2)Man
In short: as §1

[12] = target: Neu5Ac(a2-3)Gal(b1-4)[Fuc(a1-3)]GlcNAc(b1-3)GalNAc
In short: as §1

[13] = target: Neu5Ac(a2-3)Gal6S(b1-4)[Fuc(a1-3)]GlcNAc
In short: as §1

[14] = target: Neu5Ac(a2-3)[GalNAc(b1-4)]Gal(b1-4)GlcNAc(b1-3)GalNAc
In short: as §1

[15] = target: Neu5Ac(a2-6)Gal(b1-4)GlcNAc(b1-2)Man
In short: as §1

[16] = target: Neu5Ac(a2-6)Gal(b1-4)GlcNAc(b1-2)Man(a1-6)[GlcNAc(b1-2)Man(a1-3)]Man(b1-4)GlcNAc(b1-4)GlcNAc
In short: as §1

[17] = target: Neu5Ac(a2-6)Gal(b1-4)GlcNAc(b1-2)[Neu5Ac(a2-6)Gal(b1-4)GlcNAc(b1-4)]Man(a1-3)[GlcNAc(b1-4)][Neu5Ac(a2-6)Gal(b1-4)GlcNAc(b1-2)[Neu5Ac(a2-6)Gal(b1-4)GlcNAc(b1-6)]Man(a1-6)]Man(b1-4)GlcNAc(b1-4)GlcNAc
In short: as §1

[18] = target: Neu5Ac(a2-6)Gal(b1-4)GlcNAc(b1-2)[Neu5Ac(a2-6)Gal(b1-4)GlcNAc(b1-6)]Man(a1-6)[Neu5Ac(a2-6)Gal(b1-4)GlcNAc(b1-2)Man(a1-3)][GlcNAc(b1-4)]Man(b1-4)GlcNAc(b1-4)GlcNAc
In short: as §1

[19] = target: Neu5Ac(a2-6)Gal(b1-4)GlcNAc(b1-3)Gal(b1-4)GlcNAc(b1-3)Gal(b1-4)GlcNAc(b1-2)Man(a1-3)[Neu5Ac(a2-6)Gal(b1-4)GlcNAc(b1-3)Gal(b1-4)GlcNAc(b1-3)Gal(b1-4)GlcNAc(b1-2)Man(a1-6)]GalNAc
In short: as §1

[20] = target: Neu5Ac(a2-8)Neu5Ac(a2-3)[GalNAc(b1-4)]Gal(b1-4)Glc
In short: as §1

[21] = target: Neu5Ac(a2-8)Neu5Ac(a2-8)Neu5Ac(a2-3)Gal(b1-4)Glc
In short: as §1

[22] = target: Neu5Ac(a2-8)Neu5Ac(a2-8)Neu5Ac(a2-8)Neu5Ac(a2-3)[GalNAc(b1-4)]Gal(b1-4)Glc
In short: as §1

[23] = target: Neu5Ac(a2-8)Neu5Gc(a2-3)Gal(b1-4)GlcNAc
In short: as §1

Neu5Ac(b2-6)GalNAc = target: Neu5Ac(b2-6)GalNAc
In short: as §1

Neu5Gc(a2-6)GalNAc = target: Neu5Gc(a2-6)GalNAc
In short: as §1

B1: PX9896A-bth-573-26-573 (Bacteroides thetaiotaomicron) (protein)
chain: ETNNLKTKEDMYKYFGTSKSMLTHVYSYMPQGYQLFATSGGIFTEDRYSMRDCASDDGEFGAYADNIQNTNNGNWSPIKTYDDSWTLYRGIRAANSFIAEIAQVDFTRYEHDGQYTNWMKQLKYFPYEARVLRAHYFFELARRYGDIAMPLEVLTEEEANTIGKTPFSEVISFIVSECDDAANNLPDSYVNEPGAEIGRVTKGFAMAVKSKALLYAASKLHNPSMDTELWKKSAKAAIDIINTGLYSLDPQESANNLDSKEVVLMRINGDDSDFEMFNLPLRMTAGTRTSSLIPYSNYPSQNLVDAFETVNGYKVTLENTGWVCEDPAFDPQSPYENRDKRFYRAILANGMSFKDYTIETFKGGADDGIVSQGGSPTGYFLRKYIQEATSFEPGKEAVSKHHWVIYRYAETLLTYAESMVNAFNDVNYTDETYKYSALWAINEVRKNADMPLIPSMGKDEFMERLYNEWRVEFAFEDHRFWDVRRWKIADTTQRELYGVKIEKQADGTFNFYKNLYETRNWRDCMYLYPIPQSELYKNTNLNPQNTGW
glycan array binding signal (z-score) (GalNAc6S(b1-4)GlcNAc): -0.663
glycan array binding signal (z-score) (Glc(b1-4)Glc): 0.069
glycan array binding signal (z-score) [1]: -0.077
glycan array binding signal (z-score) (GlcNAc(b1-3)Gal(b1-4)Glc): 0.621
glycan array binding signal (z-score) [2]: 0.497
glycan array binding signal (z-score) [3]: -0.759
glycan array binding signal (z-score) [4]: -0.604
glycan array binding signal (z-score) [5]: 0.875
glycan array binding signal (z-score) [6]: -0.359
glycan array binding signal (z-score) [7]: -0.678
glycan array binding signal (z-score) [8]: -0.635
glycan array binding signal (z-score) [9]: -0.638
glycan array binding signal (z-score) [10]: -0.535
glycan array binding signal (z-score) [11]: -0.204
glycan array binding signal (z-score) [12]: 4.79
glycan array binding signal (z-score) [13]: -0.756
glycan array binding signal (z-score) [14]: -0.496
glycan array binding signal (z-score) [15]: -0.386
glycan array binding signal (z-score) [16]: -0.598
glycan array binding signal (z-score) [17]: -0.093
glycan array binding signal (z-score) [18]: -0.82
glycan array binding signal (z-score) [19]: 1.34
glycan array binding signal (z-score) [20]: -0.414
glycan array binding signal (z-score) [21]: -0.639
glycan array binding signal (z-score) [22]: 0.475
glycan array binding signal (z-score) [23]: 13.3
glycan array binding signal (z-score) (Neu5Ac(b2-6)GalNAc): -0.726
glycan array binding signal (z-score) (Neu5Gc(a2-6)GalNAc): -0.244
